Bioassay records as filed in PubChem.
KB-3-1 cytotox: qHTS assay for MDR1-selective chemotherapeutics: Primary screen using the parental adenocarcinoma cell KB-3-1; KB-3-1 viability, CellTiter-Glo ATP luminescence, 72 h; Potency, µM (highest dose often 46.1 µM), usual class: cytotoxic; 1.4% of 400,000 active; AID 1347075, 2019; also: nearly all actives have a fitted effect of over 60% in size
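Cells are dispensed, compounds pinned in, plates held at 37 °C for 72 h, then CellTiter-Glo is added and luminescence read after 10 minutes. Cell line: parental KB-3-1 in phenol-red-free DMEM, 10% FBS.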
KB-V1 MDR tox: qHTS assay for MDR1-selective chemotherapeutics: Primary screen using the drug-selected MDR subline cells KB-V1 | AID 1347076, 2019 | KB-V1 MDR cells viability, CellTiter-Glo, 72 h | 3.4% of 400,000 active | Potency, µM (top dose mostly 46.1 µM), actives largely listed as cytotoxic; also: nearly all actives have a fitted effect of over 60% in size
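Drug-selected KB-V1 cells, grown in DMEM lacking phenol red with 10% FBS, receive compound titrations; after three days at 37 degrees C, surviving cell ATP is quantified by CellTiter-Glo luminescence and responses normalized and curve-fitted.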
HT1080-NT tox: qHTS for induction of synthetic lethality in tumor cells producing 2HG: qHTS for the HT-1080-NT fibrosarcoma cell line; HT-1080-NT fibrosarcoma viability, CellTiter-Glo ATP luminescence, 48 h; Potency, µM (titrated, usually from 46.1 µM), usual class: cytotoxic; AID 686970, 2013; 1.6% of 360,000 active;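 also: NT is the 2HG producing partner of a matched IDH1 knockdown line; nearly all actives have a fitted effect of over 55% in size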
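Viability of the 2HG-overproducing fibrosarcoma line after 48 hours of compound exposure at 37 degrees C was determined by luminescence with CellTiter-Glo, and concentration-effect curves were then fitted and categorized.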
HT1080 IDH1KD tx: qHTS for induction of synthetic lethality in tumor cells producing 2HG: qHTS for the HT-1080-IDH1KD cell line | AID 686971, 2013 | Potency, µM (series often up to 46.1 µM), actives largely listed as cytotoxic | 2% of 360,000 active | HT-1080 IDH1 knockdown viability, ATP luminescence, 48 h
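In this qHTS, HT-1080 cells depleted of IDH1 are exposed for 48 h at 37 °C to compound titrations. Toxicity is scored from CellTiter-Glo luminescence, with DMSO as full viability and medium alone as none.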
SW480 rerep: A quantitative high throughput screen for small molecules that induce DNA re-replication in SW480 colon adenocarcinoma cells. SW480 DNA re-replication, Hoechst DNA content imaging, 48 h. Potency, µM (series often up to 46.1 µM), usual class: activators. 1.8% of 340,000 active; also: nearly all actives have a fitted effect of over 55% in size
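Hoechst fluorescence of nuclei (405 nm excitation, 500-530 nm emission) measured by plate-scanning imager after 48 hr compound exposure at 37 C; re-replication scored as increased number of nuclei with elevated intensity.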
MCF10A rereplic: A quantitative high throughput screen for small molecules that induce DNA re-replication in MCF 10a normal breast cells; Potency, µM (doses to about 46.1 µM), actives largely listed as activators; AID 624296, 2012; 2.9% of 350,000 active; MCF 10A DNA re-replication, Hoechst nuclear intensity, 48 h; also: nearly all actives have a fitted effect of over 50% in size
Large screens that a line does not name were inactive. Shown are actives, neighbours in structure and some others; about 8% of the full set was active somewhere. Calls follow the shape of the dose curve; as a rule, active = well fitted curve in the direction sought with a large enough effect; inconclusive = small, poorly fitted or top-dose-only effect, or another doubt; inactive = no such curve, though single readings can be large; an effect the other way counts as inactive or inconclusive.

O=C1NC(=Nc2ccccc2)S/C1=C\c1cccs1	none
CC(C)(C)c1ccc(NC(=O)N2CCN(c3ccc([N+](=O)[O-])cn3)CC2)cc1	KB-3-1 cytotox inconclusive, KB-V1 MDR tox inconclusive, HT1080-NT tox inconclusive, HT1080 IDH1KD tx 23µM, MCF10A rereplic inconclusive
COC(=O)c1ccccc1NC(=S)N(Cc1ccc2c(c1)OCO2)Cc1cc2cc(OC)ccc2[nH]c1=O	KB-V1 MDR tox 18.4µM, MCF10A rereplic inconclusive (no result: SW480 rerep)
Cc1ccc2c(c1)[C@H]1[C@H](CO2)[C@H](c2ccccc2)[C@]2(C)C(=O)Nc3ccc(F)cc3C(=O)N12	KB-3-1 cytotox inconclusive, KB-V1 MDR tox inconclusive, HT1080-NT tox inconclusive, HT1080 IDH1KD tx 5.8µM, SW480 rerep 5.8µM, MCF10A rereplic 3.3µM
CC1CCN(C(=O)CN2CCSc3ccccc32)CC1	none (no result: HT1080-NT tox, HT1080 IDH1KD tx, SW480 rerep, MCF10A rereplic)
CCc1cccc(NC(=O)CN(C)S(=O)(=O)c2ccc3c(c2)n(C)c(=O)c(=O)n3C)c1	none (no result: HT1080-NT tox, HT1080 IDH1KD tx, SW480 rerep, MCF10A rereplic)
CCc1cccc(NC(=O)CCc2c(C)nc3c(c2C)c(=O)n(C)c(=O)n3C)c1	none (no result: HT1080-NT tox, HT1080 IDH1KD tx, SW480 rerep, MCF10A rereplic)
Cc1cccc(CCNC(=O)c2ccc3c(c2)nc2n3CCCCC2)c1	none (no result: HT1080-NT tox, HT1080 IDH1KD tx, SW480 rerep, MCF10A rereplic)
COc1ccc2[nH]c(C(=O)NCCc3ccccc3)cc2c1	none
COc1ccc(C)cc1Nc1nc(N)c2cc(OC)c(OC)cc2n1	KB-V1 MDR tox inconclusive, HT1080-NT tox inconclusive, HT1080 IDH1KD tx 18µM, SW480 rerep inconclusive, MCF10A rereplic inconclusive
O=C(O)c1cc(Cl)ccc1-c1ccc(/C=C/c2cc(C(F)(F)F)[nH]c(=O)n2)o1	KB-V1 MDR tox inconclusive, SW480 rerep inconclusive, MCF10A rereplic 18µM
COc1ccc(C2NCCc3c2[nH]c2ccccc32)cc1CSc1nc2ccccc2s1 (stereo not drawn)	KB-3-1 cytotox inconclusive, KB-V1 MDR tox 23µM, HT1080-NT tox 23µM, HT1080 IDH1KD tx 23µM, MCF10A rereplic inconclusive (no result: SW480 rerep)
COc1ccc2c(c1)c1c(c(=O)n(CCc3ccccc3)c(=O)n1Cc1ccc(Cl)cc1)n2C	none (no result: HT1080-NT tox, HT1080 IDH1KD tx, SW480 rerep, MCF10A rereplic)
CCCCCCn1c(COc2ccccc2F)nnc1SCC(=O)N1c2ccccc2NC(=O)C1(C)C	KB-3-1 cytotox inconclusive, KB-V1 MDR tox inconclusive, HT1080 IDH1KD tx inconclusive, SW480 rerep inconclusive, MCF10A rereplic 20.6µM
COc1ccc(-c2csc(NC(C)c3nc4cc(Cl)c(N5CCCCC5)cc4n3CCOCCO)n2)cc1 (stereo not drawn)	KB-3-1 cytotox inconclusive, KB-V1 MDR tox inconclusive, HT1080-NT tox inconclusive, HT1080 IDH1KD tx inconclusive
O=C(Nc1ccccc1N1CCCC1)C1CCN(S(=O)(=O)c2ccc(F)cc2)CC1	KB-3-1 cytotox inconclusive, KB-V1 MDR tox 8.2µM, SW480 rerep inconclusive
CCC1CCCCN1CCCNC(=O)c1ccc2c(c1)N(Cc1ccccc1F)C(=O)c1ccccc1S2(=O)=O (stereo not drawn)	KB-3-1 cytotox inconclusive (no result: HT1080-NT tox, HT1080 IDH1KD tx, SW480 rerep, MCF10A rereplic)
Cc1csc(SCC(=O)Nc2cccc(C)c2C)n1	KB-V1 MDR tox 16µM
COc1ccccc1/C=C/C(=O)NC(=S)NC(C)C	KB-3-1 cytotox inconclusive, KB-V1 MDR tox inconclusive, SW480 rerep 16µM, MCF10A rereplic inconclusive
O=c1[nH]c(=O)n([C@H]2C[C@H](O)[C@@H](CO)O2)cc1F	KB-3-1 cytotox inconclusive, KB-V1 MDR tox inconclusive, HT1080-NT tox 0.46µM, HT1080 IDH1KD tx 0.73µM, SW480 rerep inconclusive
Cn1c(SCC(=O)N2CCN(Cc3ccccc3)CC2)nnc1-c1ccncc1	none
CC12CCC(C(=O)NCc3ccccc3)(OC1=O)C2(C)C (stereo not drawn)	none
Oc1ccccc1-c1nc(NCc2ccccc2)c2ccccc2n1	HT1080-NT tox inconclusive, MCF10A rereplic inconclusive
COc1ccc(NC(=O)Cn2c(SCc3cccc(Cl)c3)nc3ccncc32)c(OC)c1OC	none (no result: HT1080-NT tox, HT1080 IDH1KD tx, SW480 rerep, MCF10A rereplic)
O=[N+]([O-])c1cc(Cl)cc(/C=N\Nc2ccccn2)c1O	KB-3-1 cytotox inconclusive, HT1080-NT tox inconclusive, HT1080 IDH1KD tx inconclusive, SW480 rerep 3.66µM, MCF10A rereplic inconclusive
Cc1sc(NC(=O)c2ccco2)c(CN2CCN(Cc3ccccc3)CC2)c1C	KB-3-1 cytotox inconclusive, KB-V1 MDR tox inconclusive, HT1080 IDH1KD tx inconclusive, SW480 rerep inconclusive, MCF10A rereplic 23µM
COc1ccccc1CN(C)CC(=O)c1c(C)[nH]c2ccccc12	none (no result: HT1080-NT tox, HT1080 IDH1KD tx, SW480 rerep, MCF10A rereplic)
Cc1ccc(NC(=O)c2ccc(NC(=O)N3CCSc4ncccc43)cc2)c(Cl)c1	none (no result: HT1080-NT tox, HT1080 IDH1KD tx, SW480 rerep, MCF10A rereplic)
Oc1c(Cl)cc(Cl)cc1/C=N/c1nc(-c2ccc(Cl)cc2)cs1	MCF10A rereplic inconclusive
CS(=O)(=O)N1CCN(c2ccccc2NC(=O)c2ccc(-c3ccc(Br)cc3)o2)CC1	KB-V1 MDR tox 2.6µM, HT1080 IDH1KD tx inconclusive
CCc1ccccc1NC(=O)CSc1nnc(COc2ccccc2Cl)o1	none (no result: HT1080-NT tox, HT1080 IDH1KD tx, SW480 rerep, MCF10A rereplic)
O=c1cc(O)c2sc(Nc3cccc(C(F)(F)F)c3)nc2[nH]1	SW480 rerep inconclusive
Cc1ccc(S(=O)(=O)N2CCCCC2c2cccnc2)c(C)c1C (stereo not drawn)	KB-3-1 cytotox inconclusive, KB-V1 MDR tox 16.4µM
O=C1/C(=C/C=C/c2ccco2)SC(=S)N1c1ccc(O)cc1	none
COc1ccc(S(=O)(=O)N(C)C[C@H]2Oc3ccc(NS(=O)(=O)c4cccs4)cc3C(=O)N([C@H](C)CO)C[C@@H]2C)cc1	SW480 rerep inconclusive, MCF10A rereplic 3.3µM
CCN(CC)C(=O)[C@H]1C[C@H](CC(=O)NC/C=C(\C)CCC=C(C)C)C(=O)N2CCc3c([nH]c4ccc(Cl)cc34)[C@]12C	KB-3-1 cytotox inconclusive
COc1ccccc1N1CCN(C(=O)c2cnn(-c3ccc(F)cc3F)c2C2CCNCC2)CC1	KB-V1 MDR tox inconclusive (no result: HT1080-NT tox, HT1080 IDH1KD tx, SW480 rerep, MCF10A rereplic)
